{
  "source": "paper PMC11062922",
  "about": "(Nature Chemical Biology, 2023)",
  "tested_on": "PRKG1",
  "set-up": "species or system human, MV4-11 + K-562 + COLO205 + SK-N-BE2 + OVCAR-8",
  "details": "read-out: apparent Kd; compound concentrations:100 nM and 1000 nM (sheet 'Samples'); n = 1",
  "data": [
    {"molecule": "CCn1c(-c2nonc2N)nc2cnc(Oc3cccc(NC(=O)c4ccc(N(C)C)cc4)c3)cc21", "note": "[GSK248233A]", "values": [
      {"measurement": "potency estimated from few doses", "result": 227, "unit": "nM"}
    ]}
  ]
}
